Results filed as inconclusive are left out. A number with no mark means an inactive call. The call rests on the fitted dose curve; in most records, active means well fitted curve in the direction sought with a large enough effect; inconclusive means small, poorly fitted or top-dose-only effect, or another doubt; inactive means no such curve, though single readings can be large or run the other way.
Target: phosphoglycerate mutase (Leishmania major) (UniProt Q4Q090)
Experiment: qHTS Validation Assay to Find Inhibitors of Phosphoglycerate Mutase (AID 504548)
Details: biochemical enzyme activity; Potency: inhibition qHTS; series mostly up to 57.5 µM; activity change, negative = inhibition: at the top concentration
Text: NIH Molecular Libraries Probe Production Network [MLPCN]
NIH Chemical Genomics Center [NCGC]
PI Name: Malcolm Walkinshaw, University of Edinburgh
Several species of the Trypanosomatidae family of parasitic protozoans cause a spectrum of diseases throughout the tropical and subtropical world. Sleeping sickness, caused by two subspecies of Trypanosoma brucei, is endemic to areas of sub-Saharan Africa, while Chagas disease, a manifestation of Trypanosoma cruzi infection, is prevalent throughout Central and South America. In addition, many species of Leishmania are responsible for a range of cutaneous and visceral diseases, causing ulcers, destructive lesions and kalaazar, a lethal infection of the viscera. Collectively, these organisms infect 30 million people worldwide (~500 million live in endemic areas), and account for ~130,000 deaths annually. Given their debilitating and prevalent nature, trypanosomatid parasites impose a heavy medical, economic and social burden on entire populations, primarily in the developing world. The problem is further exacerbated by the fact that existing treatments have progressed little in the past 50 years, and current drugs show high toxicity and poor efficacy.
Blood-stream stages of T. brucei are entirely dependent on glycolysis as a source of ATP, and the tricarboxylic acid cycle and oxidative phosphorylation are both repressed. Glycolysis in axenically cultured T. cruzi, representing the intracellular pathogenic stage, is also essential for these parasites. […] Previous studies have shown that the glycolytic enzyme, phosphoglycerate mutase (PGAM), is a viable target for drugs to kill these parasites. […] Furthermore, the cobalt centers present within PGAM are only found in trypanosomatid and plant PGAMs, and are known to be required for activity, thereby providing an additional target. Moreover, trypanosomatid PGAMs are completely different from the enzyme that performs the same function in humans: the parasite and host enzymes share no structural or even mechanistic features; specificity is therefore unlikely to be an issue.
NCGC Assay Protocol Summary:
Briefly, 3ul of substrate buffer (all columns) are dispensed into Greiner white solid bottom 1536-well assay plates. Compounds are then transferred via Kalypsys pin tool equipped with 1536-pin array (10nl slotted pins, V&P Scientific, San Diego, CA). Following addition of compound, 1ul of Lm PGAM (1.25nM final concentration, columns […]) is added to initiate the reaction; columns 3-4 receive only TEA buffer as negative controls. The plates are then incubated at room temperature for 45 minutes. Kinase-GloPlus reagent is added (2ul) and plates incubated for 10 minutes, before being transferred to a ViewLux high-throughput CCD imager (PerkinElmer) wherein single end-point measurements of luminescence are acquired using a clear filter. All reagents are diluted in an assay buffer consisting of 100 mM TEA (pH 7.6), 5 mM MgCl2 and 0.01% Tween-20.
On the % scale 0 is the no-effect control and ±100 the full control effect.

Sequence of phosphoglycerate mutase (Leishmania major) (Q4Q090 1-553): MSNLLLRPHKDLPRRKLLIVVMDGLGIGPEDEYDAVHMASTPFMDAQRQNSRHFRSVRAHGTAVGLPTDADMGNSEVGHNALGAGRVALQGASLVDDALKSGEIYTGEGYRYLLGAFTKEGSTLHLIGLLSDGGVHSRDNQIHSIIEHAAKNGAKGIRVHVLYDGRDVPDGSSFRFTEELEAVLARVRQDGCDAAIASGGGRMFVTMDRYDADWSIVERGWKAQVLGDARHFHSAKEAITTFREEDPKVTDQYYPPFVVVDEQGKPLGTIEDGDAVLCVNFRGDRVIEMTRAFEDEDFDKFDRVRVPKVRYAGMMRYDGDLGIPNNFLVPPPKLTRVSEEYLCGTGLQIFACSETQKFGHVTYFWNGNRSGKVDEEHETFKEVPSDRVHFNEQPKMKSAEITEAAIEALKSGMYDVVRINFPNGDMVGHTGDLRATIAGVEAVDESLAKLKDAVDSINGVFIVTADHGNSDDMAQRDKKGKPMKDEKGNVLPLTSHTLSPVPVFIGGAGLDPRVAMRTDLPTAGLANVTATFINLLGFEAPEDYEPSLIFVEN

Going from `N#C/C(=C/c1ccc(O)c(O)c1)C(N)=S` to `CC(N)[C@H](O)c1ccc(O)c(O)c1` (stereo not given in full), the “activity change, negative = inhibition” value rises from -0.329% to 7.73%.

Compared with `CCCN1CCc2cccc3c2[C@H]1Cc1ccc(O)c(O)c1-3`, `CCCN(CCC)C1CCc2cccc(O)c2C1` (stereo not given) is higher in “activity change, negative = inhibition” value: -4.21% for the first, -2.77% for the second.

Going from `OC1CCCCC1N1CCC(c2ccccc2)CC1` (stereo not given) to `CN1C2CCC1CC(OC(c1ccccc1)c1ccccc1N)C2` (stereo not given), the “activity change, negative = inhibition” value falls from 1.82% to 1.19%.

Compared with `O=[N+]([O-])c1cc(O)c(O)c([N+](=O)[O-])c1`, `NCC(O)c1cc(O)c(O)cc1F` (stereo not given) is lower in “activity change, negative = inhibition” value: 3.76% for the first, -6.54% for the second.

Going from `NCCc1ccc(S(=O)(=O)F)cc1` to `NNC(=O)c1ccc(O)cc1`, the “activity change, negative = inhibition” value falls from 1.95% to -1.13%.

Going from `Clc1cc(I)cc(Cl)c1NC1=NCCN1` to `COc1ccc2[nH]c3c(c2c1)CCNC3`, the “activity change, negative = inhibition” value falls from 1.38% to -3.13%.

First: C[C@H](Cc1ccc2c(c1)OC(C(=O)O)(C(=O)O)O2)NC[C@H](O)c1cccc(Cl)c1
Second: C[N+](C)(C)CC#CCOC(=O)Nc1cccc(Cl)c1
The “activity change, negative = inhibition” value of the first is lower: -3.06% for the first, -2.31% for the second.

First: C/C(O)=C(\C#N)C(=O)Nc1cc(Br)ccc1Br
Second: C[C@H](N)CN1CCc2ccc(Br)cc21
The “activity change, negative = inhibition” value of the first is lower: -0.156% for the first, 3.63% for the second.

Going from `CC(=O)c1c(O)c(C)c(O)c(Cc2c(O)c3c(c(C(=O)/C=C/c4ccccc4)c2O)OC(C)(C)C=C3)c1O` to `COc1ccc(CNC(=O)/C=C/c2ccc3[nH]cc(CCN(C)C)c3c2)cc1`, the “activity change, negative = inhibition” value rises from 6.64% to 8.93%.

Compared with `c1ccc2c(c1)[I+]c1ccccc1-2`, `NC(=O)COc1c(F)cc(SCCNS(=O)(=O)c2ccccc2)cc1F` is lower in “activity change, negative = inhibition” value: 6.97% for the first, -1.08% for the second.

Compared with `C[C@@H]1O[C@H](C[N+](C)(C)C)CS1`, `CCCCCCC(C)(C)c1ccc([C@@H]2C[C@H](O)CC[C@H]2CCCO)c(O)c1` is lower in “activity change, negative = inhibition” value: -0.746% for the first, -1.77% for the second.

First: CCCn1c(=O)c2[nH]c(C3CCCC3)nc2n(CCCOC(=O)c2ccc(S(=O)(=O)F)cc2)c1=O
Second: CCOC(=O)c1ncn2c1[C@@H]1CCCN1C(=O)c1cc(OC)ccc1-2
The “activity change, negative = inhibition” value of the first is lower: -1.77% for the first, 7.9% for the second.

First: C[Se]C[C@H](N)C(=O)O
Second: N[C@@H](CCl)C(=O)O
The “activity change, negative = inhibition” value of the first is higher: 2.68% for the first, -2.43% for the second.

Compared with `Oc1ccc2c3c1O[C@H]1c4[nH]c5ccccc5c4C[C@@]4(O)C(C2)N(CC2CC2)CCC314` (stereo not given in full), `COc1ccc2c(c1)C13CCCCC1C(C2)N(C)CC3` (stereo not given) is lower in “activity change, negative = inhibition” value: 8.45% for the first, 6.75% for the second.

First: CC(=O)OCC1=C(C(=O)O)N2C(=O)[C@@H](NC(=O)CCC[C@@H](N)C(=O)O)[C@H]2SC1
Second: NC(N)=NOCC[C@H](N)C(=O)O
The “activity change, negative = inhibition” value of the first is higher: 2.57% for the first, -3.71% for the second.

First: NC(C(=O)O)c1cc(=O)[nH]o1 (stereo not given)
Second: COc1ccc(OC)c(C(O)C(C)N)c1 (stereo not given)
The “activity change, negative = inhibition” value of the first is higher: 0.443% for the first, -4.92% for the second.

Compared with `CN1CCc2cccc(Cl)c2CC1`, `Cc1cc([C@@H]2CCCN2C)on1` is lower in “activity change, negative = inhibition” value: -3.49% for the first, -5.43% for the second.

Compared with `NNC(N)=O`, `CCNC(=O)[C@H]1O[C@@H](n2cnc3c(N)ncnc32)[C@H](O)[C@@H]1O` is higher in “activity change, negative = inhibition” value: -8.63% for the first, 0.432% for the second.

Compared with `CC(C)NP(=O)(NC(C)C)OP(=O)(NC(C)C)NC(C)C`, `COc1cc(CC(C)N)c(OC)cc1I` (stereo not given) is higher in “activity change, negative = inhibition” value: -9.22% for the first, 17.8% for the second.

First: CCN(CCCl)Cc1ccccc1Br
Second: CP(=O)(O)C1=CCNCC1
The “activity change, negative = inhibition” value of the first is lower: 9.23% for the first, 19.6% for the second.

From PubChem BioAssay (NCATS)
